Reference: PubChem BioAssay AID1159606 (Sanford-Burnham Center for Chemical Genomics, 2016)
Among all 360,000 compounds or so, about 7,300 (2%) were called active. Rule as the data show it: active = inhibition above about 50%; inactive = the rest. The list comes from a sample in which actives are over-represented; it also holds similar structures and randomly drawn compounds.

Assay: blockers of TWEAK-induced Fn14 reporter activity – luciferase reporter cells, uHTS, primary screen (AID 1159606)
Settings: TWEAK-stimulated Fn14 reporter cells, luciferase luminescence, 8 h; at 10 µM; stronger effect = higher value

inhibition, inactive:
COc1ccc(-c2noc(CNC(=O)C(C)Oc3ccccc3)n2)cc1 (centres undefined) -2.29%, CC(CO)NCC12CC3CC(CC(C3)C1)C2 (centres undefined) 13.3%, CC(=O)N1CCN(S(=O)(=O)c2c(F)cc(F)c(Cl)c2F)CC1 -11.6%, COc1ccc(S(=O)(=O)N2CN(CCc3ccc(OC)c(OC)c3)c3nc4ccccc4nc32)cc1 14%, CCC1(CC)NC(=O)N(CC(=O)OCC(=O)c2cc(C)c(C)cc2C)C1=O -7.64%, CN1CCN(C(=O)CCc2ncc(C(F)(F)F)cc2Cl)CC1 -4.72%, COc1ccc(CCNC(=O)CCC(=O)NC2CCCCC2)cc1OC 4.09%, O=C(CSc1nc2ccccc2c(=O)n1-c1ccccc1F)N1CCOCC1 0.72%, CC(C)NS(=O)(=O)c1ccc(NC(=O)c2cccnc2)cc1 -3.3%, COc1ccc(C2=Nc3cc(C)ccc3OC2)cc1 27.9%, Cc1cc(C)c(C#N)c(SCC(=O)N(CC(C)C)C2CCS(=O)(=O)C2)n1 (centres undefined) 4.51%, Cc1onc(-c2ccccc2Cl)c1C(=O)OCc1nnc(-c2ccccc2)o1 -0.22%, O=C1C2CCCN2C(=O)N1CCCCN1CCN(c2cccc(C(F)(F)F)c2)CC1 (centres undefined) -4.34%, COCCCNC(=O)CC1C[C@H](C(=O)N2CCCCC2)[C@@]2(CCc3ccccc3)c3[nH]c4ccccc4c3CCN2C1=O (some centres undefined) 17.5%, Cc1cc(S(=O)(=O)N2CCOCC2)ccc1OCC(=O)Nc1cccc(C(F)(F)F)c1 21.1%, CCn1c(SCC(=O)Nc2cc(C)c(Cl)cc2OC)nnc1-c1ccco1 -18.4%, CC1CC(=O)Nc2ccccc2N1C(=O)COc1ccc2cc(Br)ccc2c1 (centres undefined) -17.9%, C=CCc1cc(S(=O)(=O)c2ccc(O)c(CC=C)c2)ccc1O 30.9%, COc1ccc(-c2nn(C)c(=O)c3ccccc23)cc1CNC(=O)C1CCCCC1 -37.6%, COc1cccc(CNc2nc(NCc3cccs3)nc3ccsc23)c1 -13.7%

inhibition, active:
O=C(OC12CC3CC(CC(C3)C1)C2)c1ccc(NCc2cc(O)ccc2O)cc1 106%, Cc1cc(Br)ccc1NC(=O)c1cnc(N2CCN(c3ccccn3)CC2)c2ccccc12 80.5%, CC1CCCCC1NC(=O)/C(C#N)=C/C=C/c1ccccc1[N+](=O)[O-] (centres undefined) 84.9%, O=C(c1ccco1)N1CCN(C(=O)C2CCCN(S(=O)(=O)c3cccc4nsnc34)C2)CC1 (centres undefined) 62.4%
